Reference: PubChem BioAssay (Tox21)
Values joined by “and” are separate entries in the source; they are usually repeats but may differ in a detail not shown here. Equal values may be shown once. Results filed as inconclusive are left out. A call without a number means that no potency is given here. Unmarked numbers belong to inactive results. Active and inactive are the calls of the source. Calls come from the whole dose curve; as a rule, active = well fitted cell-killing curve with a large enough effect in the repeat runs; inconclusive = weak or mixed curves; inactive = flat fitted curve, though single readings scatter.

Assay: qHTS RealTime-Glo MT Cell Viability Assay in HepG2 cells - 32 hour (AID 1224877); note: nearly all actives have a fitted effect of over 55% in size
Settings: RealTime-Glo luminescence; series mostly up to 76.8 µM
From the text: U.S. Tox21 Program National Center for Advancing Translational Sciences [NCATS] NIH Chemical Genomics Center [NCGC] U.S. Environmental Protection Agency [EPA] National Institutes of Environmental Health Sciences [NIEHS] National Toxicology Program [NTP] U.S. Food and Drug Administration [FDA] Tox21 Assay Overview: Measure of cell viability is critical in the cell-base assay. Analysis of cell viability is necessary for the characterization of cell responses to cytotoxic drugs and environmental stress. A RealTime-Glo MT Cell Viability Assay to monitor cell viability in real time of continues cell culture during 40 hours of compound treatment was used to screen Tox21 10K library compounds in HepG2 cells. The RealTime-Glo MT Cell Viability Assay is a nonlytic, homogeneous, bioluminescent method to measure cell viability in real time using a simple, plate-based method. The assay involves adding NanoLuc luciferase and a cell-permeant prosubstrate to cells in culture. Viable cells reduce the proprietary prosubstrate to generate a substrate for NanoLuc luciferase. This substrate diffuses from cells into the surrounding culture medium, where it is rapidly used by the NanoLuc Enzyme to produce a luminescent signal. The signal correlates with the number of viable cells, making the assay well suited for cytotoxicity studies.
Tox21 Assay Protocol Summary: The mixture of HepG2 cell suspension and reagents were dispensed at 600cells/6 ul/well in 1536-well tissue culture treated black solid bottom plates using a Multidrop dispenser. After the assay plates were incubated at a 37 C/5% CO2 incubator for 5 hours, 23 nL of compounds dissolved in DMSO, positive and negative controls was transferred to the assay plate by a pintool work station. The plates were incubated at 37 C for 40 hours. The luminescence intensity were measured at 0h, 8h, 16h, 24h, 32h and 40h time points using ViewLux plate reader during compound treatment.
Potency is the fitted concentration of half-maximal effect.

| Compound | Potency | activity change, negative = cytotoxic |
| --- | --- | --- |
| CCOP(=S)(OCC)SC(CCl)N1C(=O)c2ccccc2C1=O (stereo not given) | inactive |  |
| O=C(Cl)c1ccccc1F | inactive |  |
| CCOP(=O)(OCC)Oc1cc(C)nc(C(C)C)n1 | inactive |  |
| O=P(Cl)(Cl)Cl | inactive |  |
| CCN(CC)CCN1C(=O)CN=C(c2ccccc2F)c2cc(Cl)ccc21 | inactive |  |
| CCOC(=O)CCN(SN(C)C(=O)Oc1cccc2c1OC(C)(C)C2)C(C)C | inactive |  |
| C#CCO | inactive |  |
| CN(C)C(=S)SSC(=S)N(C)C | 54.2 µM (active) and 245 nM (active) and 169 nM (active) |  |
| COc1ccc2c(c1OC)C(=O)O[C@@H]2[C@H]1c2cc3c(cc2CCN1C)OCO3 | inactive |  |
| CC[C@]1(O)CC[C@H]2[C@@H]3CCC4=CCCC[C@@H]4[C@H]3CC[C@@]21C | inactive |  |
| c1cc[n+]2c(c1)-c1cccc[n+]1CC2 | inactive |  |
| CC(C)(C)c1ccc(OP(=O)(Oc2ccccc2)Oc2ccccc2)cc1 | inactive |  |
| CCC[CH2][Sn]([CH2]CCC)([CH2]CCC)[O][Sn]([CH2]CCC)([CH2]CCC)[CH2]CCC | 537 nM (active) |  |
| C=Cc1cccc(CCl)c1 | inactive |  |
| [Cl][Hg][c]1ccccc1 | 2750 nM (active) |  |
| Nc1nc(N)c(N)c(N)n1 | inactive |  |
| CCCC[N+]1(C)CCCC1 (tested in a mixture with another compound) | inactive |  |
| O=[N+]([O-])c1ccc(Cl)c(Cl)c1Cl | inactive |  |
| CC(C)c1c(CN(C)C(C)Cc2ccccc2)n(C)n(-c2ccccc2)c1=O (stereo not given) | inactive |  |
| CCN(CC)Cc1nccn1-c1ccc([N+](=O)[O-])cc1C(=O)c1ccccc1Cl | inactive |  |

| Compound | Potency | activity change, negative = cytotoxic |
| --- | --- | --- |
| CCN(CC)C(=O)N[C@@H]1C=C2c3cccc4[nH]cc(c34)C[C@@H]2N(C)C1 | inactive |  |
| O=Cc1ccccc1 | inactive |  |
| C[C@]12Cc3cn[nH]c3C[C@@H]1CC[C@@H]1[C@@H]2CC[C@@]2(C)[C@H]1CC[C@]2(C)O | inactive |  |
| CN=C=O | inactive |  |
| Nc1c(Cl)c(Cl)c(Cl)c(Cl)c1Cl | inactive |  |
| CCC(C)Br (stereo not given) | inactive |  |
| CC(Cc1ccccc1)N(C)Cc1ccco1 (stereo not given) | inactive |  |
| O=c1[nH]c(Cl)c(Cl)cc1Cl | inactive |  |
| C=C(C)C(=O)[O][Sn]([CH2]CCC)([CH2]CCC)[CH2]CCC | 245 nM (active) |  |
| BrCCCBr | inactive |  |
| [O-][Cl+3]([O-])([O-])O | inactive |  |
| CC(=O)[O-].CC(=O)[O-].CC(=O)[O-].[Sb+3] |  | 8.41% [at 2.72 µM] |
| Cc1cc2c3c(c1)C(c1ccccc1)=N[C@@H](NC(=O)c1ccncc1)C(=O)N3CC2 | inactive |  |
| COC(=O)c1ccccc1S(=O)(=O)NC(=O)Nc1nc(C)nc(OC)n1 | inactive |  |
| CC(=O)[O-].CC(=O)[O-].O.O.[Zn+2] | inactive |  |
| Cc1ccc2cc3c(ccc4ccccc43)c3c2c1CC3 | inactive |  |
| CCOP(=O)(Sc1ccccc1)Sc1ccccc1 | inactive |  |
| ClCBr | inactive |  |
| O=C(NC(=O)c1c(F)cccc1F)Nc1ccc(Oc2ccc(C(F)(F)F)cc2Cl)cc1F | inactive |  |
| CN1C(=O)[C@@H](NC(=O)c2cc3ccccc3[nH]2)N=C(c2ccccc2)c2ccccc21 | inactive |  |
